Data reported in PubChem BioAssay (NCI).
Values joined by “and” are separate entries in the source; they are usually repeats but may differ in a detail not shown here. Equal entries are not always repeated. About 83,000 compounds went through this panel and 20% of them were active in at least one assay; those are over-represented in the sample as a whole.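 Compound tested at a single concentration for 48 hours in 96-well plates; a percent growth value below 10 was scored as active.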 Active and inactive are the calls of the source.

These molecules were tested on OVCAR-8 ovarian (assay: NCI-60 one-dose screen, 48 h (100 = growth as untreated, 0 = no growth, -100 = all killed)). Conditions: 100 µM.

SMILES | growth
CCN(Cc1ccccc1)c1ccc(/C=C2\COc3ccccc3C2=O)cc1 | 47.6% (inactive)
CC(=O)/C=C/c1ccc(OCc2ccc(C(C)(C)C)cc2)cc1 | 23.2% (inactive)
CC(=O)/C=C/c1ccc(N(CCO)Cc2ccc(C(C)(C)C)cc2)cc1 | -81.1% (active)
O=C(/C=C/c1cccc(Oc2ccc(Cl)cc2)c1)c1ccccc1 | -50.8% (active)
CC(=O)/C=C/c1ccc(OCc2ccc(Cl)cc2)cc1 | 34.4% (inactive)
COc1ccc(C(=O)/C=C/c2ccc(OCc3ccc(Cl)cc3)cc2)cc1OC | -8.35% (active)
CC(=O)/C=C/c1ccc(N(C)Cc2ccc(C(C)(C)C)cc2)cc1 | -54.8% (active)

The molecules below were run on OVCAR-5 ovarian in the same assay as above. Conditions: 10 µM.

SMILES | growth
CCN(Cc1ccccc1)c1ccc(/C=C2\COc3ccccc3C2=O)cc1 | 101% (inactive)
CC(=O)/C=C/c1ccc(OCc2ccc(C(C)(C)C)cc2)cc1 | 89% (inactive)
CC(=O)/C=C/c1ccc(N(CCO)Cc2ccc(C(C)(C)C)cc2)cc1 | 78.2% (inactive)
O=C(/C=C/c1cccc(Oc2ccc(Cl)cc2)c1)c1ccccc1 | 96% (inactive)
COc1ccc(C(=O)/C=C/c2ccc(OCc3cccc(C(F)(F)F)c3)c(OC)c2)cc1OC | 109% (inactive)
CC(=O)/C=C/c1ccc(OCc2ccc(Cl)cc2)cc1 | 109% (inactive)
COc1ccc(C(=O)/C=C/c2ccc(OCc3ccc(Cl)cc3)cc2)cc1OC | 103% (inactive)
CC(=O)/C=C/c1ccc(N(C)Cc2ccc(C(C)(C)C)cc2)cc1 | 102% (inactive)

Same assay, conditions: 10 µM unless noted

SMILES | growth
CCOC(=O)c1ccc(Nc2ncnc3c2cnn3-c2cccc(F)c2)cc1 | 97.1% (inactive)
O=S(=O)(O)c1ccc(N=Nc2ccc(N=Nc3cccc4ccccc34)c(S(=O)(=O)O)c2)cc1 | 103% (inactive)
CC[C@@H]1NC(=O)[C@H]([C@H](O)[C@H](C)C/C=C/c2ccc(CN3C(=O)C(C)=C(C)C3=O)cc2)N(C)C(=O)[C@H](C(C)C)N(C)C(=O)[C@H](CC(C)C)N(C)C(=O)[C@H](CC(C)C)N(C)C(=O)[C@@H](C)NC(=O)[C@H](C)NC(=O)[C@H](CC(C)C)N(C)C(=O)[C@H](C(C)C)NC(=O)[C@H](CC(C)C)N(C)C(=O)CN(C)C1=O | 75.9% (inactive)
COc1nc(=O)n(C2C=CC(=O)O2)cc1F (centres undefined) | 129% (inactive)
COc1ccc(-c2csc(NC(=O)CN3CCN(CCO)CC3)n2)cc1NS(=O)(=O)c1cccc2c(N(C)C)cccc12 | 97% (inactive)
O=C1/C(=C/c2ccc(-c3cccc(C(F)(F)F)c3)o2)SC(=S)N1CCc1ccc(O)cc1 | 82.7% (inactive)
BrC1=C(Br)C(Br)(Br)C(Br)=C1Br | 97.2% (inactive)
OCc1cc(CN2CCCCC2)c(O)c2ncccc12 | 59.1% (inactive)
COc1ccc(C2=C(CN)C(O)NC(=NCC(=O)c3ccc4ccccc4c3)N2)cc1 (centres undefined) | 99.8% (inactive)
N#CSc1c[nH]c2ccc(/C=C/C(=O)/C=C(/C=C/c3ccc4[nH]cc(SC#N)c4c3)OB(F)F)cc12 | 17% (inactive)
COc1ccc(Oc2nc(Nc3ccc(N4CCOCC4)cc3)ncc2NC(=O)c2cc(OC)cc(OC)c2)cc1 | 123% (inactive)
COc1ccc2c(c1)oc1c(C)c3c(c(C)c12)C(=O)N(Nc1ccccc1)C3=O | 92% (inactive)
COc1ccc(/C=C2/C(=O)N=C3N2NC(c2ccccc2)=CN3c2ccccc2)cc1 | 107% (inactive)
O=C1/C(=C/c2ccccc2[N+](=O)[O-])Cc2ccccc21 | -1.63% (active) and 12.7% (inactive)
COc1ccc2c(c1)CCNC21C(=O)Nc2c(Br)cc(Br)cc21 (centres undefined) | 91.3% (inactive)
O=C(N/N=C/c1ccc(O)cc1O)c1cccc(Nc2ccnc(C(F)(F)F)c2)c1 | 47.8% (inactive)
O=C(c1cccc(Br)c1)N1CCN(c2ccnc3cc(Cl)ccc23)CC1 | 90% (inactive)
CCCCCC#CC1OC23CCCCC2C(C#N)(C(=N)O3)C1(C#N)C#N (centres undefined) | 102% (inactive)
COc1ccc(-c2c[nH]c(C(=O)O)c2-c2cc(OC)c(OC)c(OC)c2)cc1 | 80.6% (inactive)
NC(N)=NC(N)=NCCCc1ccco1 | 114% (inactive)
CN1Cn2c(ccc2C(F)(F)F)C(=O)CS1(=O)=O | 96% (inactive)
CCCc1cc(C(N)=S)ccn1 | 105% (inactive)
C#CCn1cnc2cnc(Nc3cccc(NC(=O)CCl)c3)nc21 | 14.8% [6.25 µM] (inactive)
CC1=C2[C@@H](CC1)[C@]1(C)O[C@@](C3CC3)(C[C@H]1OC(=O)CO)[C@H]2OC(=O)/C=C/c1ccccc1 | 96% (inactive)
CCCn1nc(C(=O)N2CCCCC2)c2c1CCC(N1CCC(c3ccncc3)CC1)C2 (centres undefined) | 107% (inactive)
Cc1c(O)c(O)cc2c3c(oc12)CC(c1ccc2c(c1)OCO2)CC3=O (centres undefined) | 113% (inactive)
COc1ccc(Nc2nn3c(SCC(=O)c4ccc(C)cc4)nnc3s2)cc1 | 99.3% (inactive)
N#Cc1c(-c2cccc(F)c2)cc(-c2cccnc2)[nH]c1=O | 98.9% (inactive)
O=[N+]([O-])c1ccc2[nH]c3nccc(NCc4cccc(Cl)c4)c3c2c1 | 86.3% (inactive)
